For eight compounds, growth inhibition results are on record in PubChem BioAssay (NCI).

A short description of the test: NCI Yeast Anticancer Drug Screen. Data for the CLN2oe strain (AID 163).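 Also: 0% = growth of vehicle-only control cultures.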 The conditions noted are these: S. cerevisiae CLN2oe strain, hits give high values. Here is the method:
Growth inhibition of yeast strains with defined genetic alterations is measured as a screen for potential anti-cancer activity. Selected strains with alterations in DNA damage repair or cell cycle control were exposed to compounds and growth inhibition was measured relative to vehicle treated controls. The strain used in this assay is CLN2oe

SMILES strings stand for the structures. This is part of a sample that, as a whole, favours compounds with a hit. Of some 79,000 tested, about 15% had one in any assay. Unmarked numbers belong to inactive results. The source made the active and inactive calls. Rule as the data show it: active = growth inhibition above about 70%; inactive = the rest.

Take `COc1ccc(C(=O)Oc2ccccc2Br)cc1`: the growth inhibition reads like this: (at 1.2 µM) -4%; (at 3.7 µM) -12%; (at 11.0 µM) -18%; (at 33.0 µM) -14%; (at 100.0 µM) 9%.
Regarding `C=C1CC(CCCl)(c2ccccc2)OC1=O` (stereo not given), the growth inhibition runs as follows: (at 1.2 µM) 4%; (at 3.7 µM) 7%; (at 11.0 µM) 24%; (at 33.0 µM) 85% (active); (at 100.0 µM) 98% (active).
`CCCCCCC(O)CNCc1ccnc2ccc(OC)cc12` (stereo not given): the growth inhibition was 9% (at 1.2 µM); 12% (at 3.7 µM); 39% (at 11.0 µM); 49% (at 33.0 µM); 56% (at 100.0 µM).
Taken in the same sequence, the figures for `O=C1C(=O)c2ccccc2C(O)=C1C(C1=C(O)c2ccccc2C(=O)C1=O)c1ccc(Cl)cc1` were 3%, 12%, 60%, 66% and 63%.
For `Cc1cccc(C(C)(C)C)c1NC(=O)C(C#N)C1=C(Cl)C(=O)c2ccccc2C1=O` (stereo not given), in that order: 4%, 30%, 58%, 98% (active) and 98% (active).
Taken in the same sequence, the figures for `OC(/C=C/c1ccccc1)(Cc1cc(-c2ccccc2)n[nH]1)c1ccccc1` (stereo not given) were 23%, 24%, 24%, 26% and 24%.
For `Nc1cc(N)c(N=Nc2cccc3c(S(=O)(=O)O)cccc23)cc1N=Nc1cc([N+](=O)[O-])ccc1O`, the growth inhibition is, setting by setting: (at 1.2 µM) 4%; (at 3.7 µM) 16%; (at 11.0 µM) -4%; (at 33.0 µM) -7%; (at 100.0 µM) -3%.
For `CN(C)N=Nc1ccccc1C(=O)NC#N`, in that order: 23%, 22%, 98% (active), 99% (active) and 99% (active).
